# Data published in PubChem BioAssay AID720596 (The Scripps Research Institute Molecular Screening Center, 2013).
# About 1,600 (0.43%) of roughly 370,000 compounds were called active. Only a selection was taken, and actives are over-represented in it overall. Values without a mark were called inactive. Cut-off read from the data, not from the text of the source: active = inhibition above about 24%; inactive = the rest.
# Molecular target: Major prion protein (Homo sapiens) (UniProt P04156)
# Assay: inhibitors of human cell surface prion protein PrPC, primary screen, cell-based, TR-FRET (AID 720596); note: 0% = median of the test wells and 100% = reference compound wells
# Conditions: TR-FRET read-out, at 13.8 µM, active compounds read high
row,SMILES,inhibition
1,Cc1sc2ncnc(SCC(=O)Nc3ccc(CN4CCCC4)cc3)c2c1C,33.7% (active)
2,CC(=O)Nc1ccc(S(=O)(=O)N2CCC(NC(=O)c3ccccc3)CC2)cc1,-5.81%
3,COc1ccc(-c2c(C)cc3oc(=O)cc(-c4ccccc4)c3c2C)cc1C=O,4.67%
4,COc1cc(-n2c(=S)[nH]c3ccc(C)cc3c2=O)c(Cl)cc1Cl,41% (active)
5,CCN(CC)c1ccc(S(=O)(=O)N2CCOCC2)cc1NC(=O)CSc1cccc[n+]1[O-],-5.4%
6,CN(Cc1c(F)cccc1Cl)S(=O)(=O)c1cccs1,-6.92%
7,CNC(=O)C1CN(C(=O)c2cccc(S(=O)(=O)N3CCc4ccccc43)c2)c2ccccc2O1 (centres undefined),4.01%
8,N#Cc1c(-c2cccs2)nc(SCC(=O)c2ccc(Br)cc2)[nH]c1=O,49.9% (active)
9,Cc1ccc(C)c(S(=O)(=O)N2CCCOC2CNC(=O)C(=O)NC2CCCCC2)c1 (centres undefined),-1.91%
10,O=C(Cc1ccccc1)Nc1cccc(NC(=O)c2ccccc2)c1,30.2% (active)
11,CCOC(=O)N1CCN(C(=O)c2ccccc2N(Cc2ccccc2)S(=O)(=O)c2ccc(OC)cc2)CC1,9.59%
12,C=CCn1c(O)c(/C=N/N2CCOCC2)c(=O)[nH]c1=S,-4.21%
13,CC1(C(=O)NS(=O)(=O)Cc2cccc(Cl)c2)CCN1C(=O)Cc1ccc(Cl)cc1Cl (centres undefined),1.42%
14,CC1CC1C(=O)OCC(=O)Nc1cccc(F)c1 (centres undefined),-3.56%
15,COc1ccc(C(=O)N2CCCCC2c2cc(C(=O)Nc3ccccc3)no2)cc1 (centres undefined),6.89%
16,O=c1[nH]cccc1-c1nc2ccccc2n1Cc1ccc(Cl)cc1,48.8% (active)
17,CCc1nnc(NC(=O)CSc2nnc(COc3ccc(C#N)cc3)n2-c2ccccc2)s1,0.08%
18,O=C(Nc1ccc(N2CCN(C(=O)c3ccccc3)CC2)c(Cl)c1)c1cccnc1,26.1% (active)
19,Cc1cc2cc(CNC(=O)c3cccs3)ccc2[nH]1,7.85%
20,CCOC(=O)C1=CCC(c2ccc(F)cc2)N(S(=O)(=O)c2ccc(C)cc2)C1 (centres undefined),0.96%
21,COc1ccc(NC(=O)CN(C)C(=O)CNC(=O)C2CCCCC2)cc1,7.94%
22,Cc1sc2ncnc(SCC(=O)NC3CCS(=O)(=O)C3)c2c1C (centres undefined),9.26%
23,COc1ccc(CCNC(=O)COc2ccc3c(c2)OCO3)cc1,-3.21%
24,O=C(Nc1ccc(S(=O)(=O)N2CCOCC2)cc1)c1ccc2ncsc2c1,0.06%
25,OCC1(CO)CC2(C1)CC(CO)(CO)C2,2.39%
26,COc1cccc(C(=O)N2CCCC(CCC(=O)NCc3ccc(F)c(F)c3)C2)c1 (centres undefined),1.57%
27,Cc1cc2cc(CNC(=O)c3ccc(S(=O)(=O)N4CCOCC4)cc3)ccc2[nH]1,27.4% (active)

row,SMILES,inhibition
1,Cc1nn(-c2ccccc2)c(=O)c2noc(C)c12,1.14%
2,Cc1nnc(SCC(=O)NCc2cccs2)[nH]c1=O,0.4%
3,O=C(Nc1ccc([N+](=O)[O-])cc1)C1CC12CCC2 (centres undefined),3.59%
4,CC1(C)CC(N2CCN(C(c3ccccc3)c3ccccc3)CC2)=CC(=[N+]2CCCCC2)C1,24.4% (active)
5,CCSc1nc(C)c(CCOc2cccc(C)c2)c(=O)[nH]1,4.37%
6,Cc1cc(C)n(CCNS(=O)(=O)c2ccc(Cl)cc2)n1,-3.39%
7,O=C(OCC(=O)N1CCCCC1)c1ccc(OC(F)(F)F)cc1,8.76%
8,COC(=O)c1ccc2nc(-c3cccc(Br)c3)c(Cc3ccc(OC)cc3C)n2c1,-3.29%
9,CCCCc1nc2cc(C(=O)NCCc3cnn(C)c3)ccc2o1,-7.17%
10,Cc1ccc(Cl)cc1N1CCN(C(=O)c2cccc3c(=O)c(C)c(-c4ccccc4)oc23)CC1,3.53%
11,CCCCCCCC(=O)NC(Nc1ccccc1OC)C(Cl)(Cl)Cl (centres undefined),1.28%
12,CCNc1nc(NCC)nc(N(C)n2cnnc2)n1,3.48%
13,Cc1ccsc1C(=O)OCC(=O)Nc1cccc(F)c1,25.2% (active)
14,CCn1c(SCC(=O)Nc2nc(C)cs2)nnc1C(C)NC(=O)c1ccccc1 (centres undefined),-3.46%
15,COc1ccccc1NC(=O)COC(=O)CNC(=O)C1CCCCC1,-3.12%
16,O=C(O)CCc1nc2cc(Cl)ccc2n(Cc2ccccc2)c1=O,-3.72%
17,O=C(CCCOc1ccccc1)Nc1cccc(C(=O)O)c1,2.69%
18,C=CCC[C@@H](CCCCC)OC(=O)/C=C/[C@@H](O)[C@H](O)C[C@H](O)CC=C,-5.85%
19,COc1ccc2c(c1)c(=O)c(C(=O)c1ccc(Cl)cc1)cn2CC(=O)Nc1ccc(F)cc1,0.3%
20,O=C(Nc1ccc(F)cc1)Nc1nnc([C@H]2C[C@H](O)[C@@H](CO)O2)s1,1.64%
21,CCCCNc1c(-c2cccc(Sc3ccc(OC)cc3)c2)nc2ccccn12,24.6% (active)
22,O=C(Nc1cc(F)cc(F)c1)OC1CCC12CCC(c1ccccc1)CC2 (centres undefined),4.41%
23,N#Cc1ccc(-c2nc3c(Cl)cc(C(F)(F)F)cn3c2Cc2ccccc2C(F)(F)F)cc1,6.77%
24,Cc1cccc(NC(=O)Cn2c(=O)n(Cc3ccccc3)c(=O)c3c(C)c(C)sc32)c1,4.63%
25,Cc1cc(=O)n2[nH]c(-c3sccc3-n3c(C)ccc3C)cc2n1,13.4%
26,O=C(CN1CCCSc2ccccc21)N1CCN(S(=O)(=O)c2cccc(F)c2)CC1,-1.47%
27,CO[C@H]([C@H](C)/C=C/N(C)C=O)[C@@H](C)C(=O)CC[C@H](C)[C@H](O)[C@H](C)[C@H]1OC(=O)/C=C/C(C)=C/[C@H](O)[C@H](OC)C[C@@H]2C=CC[C@@H](C[C@H](OC)[C@@]3(CO3)[C@@H](OC)C[C@@H](OC)[C@@H]1C)O2,38% (active)
